Experimental data taken from publication PMC11006913.
Positions count from the first letter of the chain named.

Tests used:
Assay in all cases: PBM; 200 nM protein, PBS
Settings in all cases: dsDNA, one strand shown
ALX4 [1] = biological target: ALX4 (Homo sapiens, UniProt Q9H161 200-286)
ALX4 [2] = biological target: ALX4 (Homo sapiens, UniProt Q9H161 200-286, Q225E)
MSX2 [3] = biological target: MSX2 (Homo sapiens, UniProt P35548 130-214, R199I)
MSX2 [4] = biological target: MSX2 (Homo sapiens, UniProt P35548 130-214)
MSX2 (Homo sapiens, UniProt P35548 130-214), sequence (P35548 130-214): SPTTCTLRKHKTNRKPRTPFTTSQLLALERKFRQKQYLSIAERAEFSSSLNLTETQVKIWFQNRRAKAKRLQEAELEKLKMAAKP

MSX2 [5] = biological target: MSX2 (Homo sapiens, UniProt P35548 130-214, F161Y)
MSX2 (Homo sapiens, UniProt P35548 130-214, F161Y), sequence (P35548 130-214 F161Y): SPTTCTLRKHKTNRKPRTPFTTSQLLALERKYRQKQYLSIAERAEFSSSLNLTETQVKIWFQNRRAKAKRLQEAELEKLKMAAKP

PAX4 [6] = biological target: T1, PAX4 (Homo sapiens, UniProt O43316 9-242, R200K)
T1 sequence: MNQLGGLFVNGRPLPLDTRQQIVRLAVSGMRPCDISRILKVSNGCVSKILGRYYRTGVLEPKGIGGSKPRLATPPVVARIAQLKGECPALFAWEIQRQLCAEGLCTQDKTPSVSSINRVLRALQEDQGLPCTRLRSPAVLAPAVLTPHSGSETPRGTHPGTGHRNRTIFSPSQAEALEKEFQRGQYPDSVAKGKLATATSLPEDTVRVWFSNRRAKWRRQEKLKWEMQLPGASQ

PAX4 [7] = biological target: T2, PAX4 (Homo sapiens, UniProt O43316 9-242)
T2 sequence: T1 sequence with K192R

HOXB6 [8] = biological target: HOXB6 (Homo sapiens, UniProt P17509 132-218, K202E)
HOXB6 (Homo sapiens, UniProt P17509 132-218, K202E), sequence (P17509 132-218 K202E): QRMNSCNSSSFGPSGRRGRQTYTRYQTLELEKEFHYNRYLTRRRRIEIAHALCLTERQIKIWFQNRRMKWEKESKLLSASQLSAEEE

PAX4 [9] = biological target: T3, PAX4 (Homo sapiens, UniProt O43316 9-242, R200Q)
T3 sequence: T1 sequence with K192Q

PAX4 [10] = biological target: T4, PAX4 (Homo sapiens, UniProt O43316 9-242, F177V)
T4 sequence: T1 sequence with F169V, K192R

PAX4 [11] = biological target: T5, PAX4 (Homo sapiens, UniProt O43316 9-242, F177Y)
T5 sequence: T1 sequence with F169Y, K192R

PAX4 [12] = biological target: T6, PAX4 (Homo sapiens, UniProt O43316 9-242, R227W)
T6 sequence: T1 sequence with K192R, R219W

HOXB6 [13] = biological target: HOXB6 (Homo sapiens, UniProt P17509 132-218)
HOXB6 (Homo sapiens, UniProt P17509 132-218), sequence (P17509 132-218): as the sequence (P17509 132-218 K202E) above, with E71K counted along it

PRRX1 [14] = biological target: PRRX1 (Homo sapiens, UniProt P54821 80-166, F113S)
PRRX1 (Homo sapiens, UniProt P54821 80-166, F113S), sequence (P54821 80-166 F113S): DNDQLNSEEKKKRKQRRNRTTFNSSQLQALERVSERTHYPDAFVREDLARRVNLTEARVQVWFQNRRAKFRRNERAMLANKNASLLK

PRRX1 [15] = biological target: PRRX1 (Homo sapiens, UniProt P54821 80-166)
PRRX1 (Homo sapiens, UniProt P54821 80-166), sequence (P54821 80-166): as the sequence (P54821 80-166 F113S) above, with S34F counted along it

ALX1 [16] = biological target: ALX1 (Homo sapiens, UniProt Q15699 118-204, L144V)
ALX1 (Homo sapiens, UniProt Q15699 118-204, L144V), sequence (Q15699 118-204 L144V): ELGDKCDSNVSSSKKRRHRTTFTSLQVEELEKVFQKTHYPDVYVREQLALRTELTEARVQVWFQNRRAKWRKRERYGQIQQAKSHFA

ALX1 [17] = biological target: ALX1 (Homo sapiens, UniProt Q15699 118-204, L144R)
ALX1 (Homo sapiens, UniProt Q15699 118-204, L144R), sequence (Q15699 118-204 L144R): as the sequence (Q15699 118-204 L144V) above, with V27R counted along it

ALX1 [18] = biological target: ALX1 (Homo sapiens, UniProt Q15699 118-204)
ALX1 (Homo sapiens, UniProt Q15699 118-204), sequence (Q15699 118-204): as the sequence (Q15699 118-204 L144V) above, with V27L counted along it

PROP1 [19] = biological target: PROP1 (Homo sapiens, UniProt O75360 56-141)
PROP1 (Homo sapiens, UniProt O75360 56-141), sequence (O75360 56-141): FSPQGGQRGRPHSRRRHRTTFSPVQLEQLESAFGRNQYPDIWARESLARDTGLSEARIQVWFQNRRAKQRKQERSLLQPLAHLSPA

PROP1 [20] = biological target: PROP1 (Homo sapiens, UniProt O75360 56-141, R99H)
PROP1 (Homo sapiens, UniProt O75360 56-141, R99H), sequence (O75360 56-141 R99H): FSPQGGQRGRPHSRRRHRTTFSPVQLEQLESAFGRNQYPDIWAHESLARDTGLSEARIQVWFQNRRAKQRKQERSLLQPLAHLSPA

PROP1 [21] = biological target: PROP1 (Homo sapiens, UniProt O75360 56-141, F88S)
PROP1 (Homo sapiens, UniProt O75360 56-141, F88S), sequence (O75360 56-141 F88S): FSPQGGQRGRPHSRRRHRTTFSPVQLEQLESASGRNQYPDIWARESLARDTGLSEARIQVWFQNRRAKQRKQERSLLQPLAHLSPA

HESX1 = HESX1 (Homo sapiens, UniProt Q9UBX0 95-180, F115L)
HESX1, sequence (Q9UBX0 95-180 F115L): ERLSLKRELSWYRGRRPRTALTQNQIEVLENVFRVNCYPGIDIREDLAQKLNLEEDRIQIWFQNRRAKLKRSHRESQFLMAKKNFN

ALX3 [22] = biological target: ALX3 (Homo sapiens, UniProt O95076 139-225, N203Q)
ALX3 (Homo sapiens, UniProt O95076 139-225, N203Q), sequence (O95076 139-225 N203Q): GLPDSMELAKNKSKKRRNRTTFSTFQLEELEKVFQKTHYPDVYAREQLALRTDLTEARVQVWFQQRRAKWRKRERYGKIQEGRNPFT

ALX3 [23] = biological target: ALX3 (Homo sapiens, UniProt O95076 139-225)
ALX3 (Homo sapiens, UniProt O95076 139-225), sequence (O95076 139-225): as the sequence (O95076 139-225 N203Q) above, with Q65N counted along it

ALX3 [24] = biological target: ALX3 (Homo sapiens, UniProt O95076 139-225, L168Q)
ALX3 (Homo sapiens, UniProt O95076 139-225, L168Q), sequence (O95076 139-225 L168Q): as the sequence (O95076 139-225 N203Q) above, with L30Q, Q65N counted along it

ALX3 [25] = biological target: ALX3 (Homo sapiens, UniProt O95076 139-225, L168V)
ALX3 (Homo sapiens, UniProt O95076 139-225, L168V), sequence (O95076 139-225 L168V): as the sequence (O95076 139-225 N203Q) above, with L30V, Q65N counted along it

ALX3 [26] = biological target: ALX3 (Homo sapiens, UniProt O95076 139-225, N203S)
ALX3 (Homo sapiens, UniProt O95076 139-225, N203S), sequence (O95076 139-225 N203S): as the sequence (O95076 139-225 N203Q) above, with Q65S counted along it

MSX2 (Homo sapiens, UniProt P35548 130-214, R199I), sequence (P35548 130-214 R199I): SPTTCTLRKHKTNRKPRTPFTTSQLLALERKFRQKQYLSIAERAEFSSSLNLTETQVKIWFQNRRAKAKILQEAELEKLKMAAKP
ALX4 (Homo sapiens, UniProt Q9H161 200-286), sequence (Q9H161 200-286): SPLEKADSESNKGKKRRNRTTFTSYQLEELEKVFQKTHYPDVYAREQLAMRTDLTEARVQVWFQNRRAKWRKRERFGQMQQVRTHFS
ALX4 (Homo sapiens, UniProt Q9H161 200-286, Q225E), sequence (Q9H161 200-286 Q225E): as the sequence (Q9H161 200-286) above, with Q26E counted along it

For AGAGAGCG, the binding signal (ALX4 [1]) was 8.15 upbm affinity estimate (log intensity, higher = more binding, comparable within an allelic series) and the binding signal (ALX4 [2]) was 8.26 upbm affinity estimate (log intensity, higher = more binding, comparable within an allelic series).
For CGGATGTC, the binding signal (ALX4 [1]) was 8.26 upbm affinity estimate (log intensity, higher = more binding, comparable within an allelic series) and the binding signal (ALX4 [2]) was 8.17 upbm affinity estimate (log intensity, higher = more binding, comparable within an allelic series).
With CCGTCCCC the binding signal (ALX4 [1]) was 8.07 upbm affinity estimate (log intensity, higher = more binding, comparable within an allelic series) and the binding signal (ALX4 [2]) was 8.31 upbm affinity estimate (log intensity, higher = more binding, comparable within an allelic series).
With CCCGGAAG the binding signal (ALX4 [1]) was 7.9 upbm affinity estimate (log intensity, higher = more binding, comparable within an allelic series) and the binding signal (ALX4 [2]) was 8.04 upbm affinity estimate (log intensity, higher = more binding, comparable within an allelic series).
ATCAATCA was tested, and the binding signal (ALX4 [1]) was 11.7 upbm affinity estimate (log intensity, higher = more binding, comparable within an allelic series) and the binding signal (ALX4 [2]) was 10.5 upbm affinity estimate (log intensity, higher = more binding, comparable within an allelic series).
For CTCCCTTC, the binding signal (ALX4 [1]) was 7.88 upbm affinity estimate (log intensity, higher = more binding, comparable within an allelic series) and the binding signal (ALX4 [2]) was 8.19 upbm affinity estimate (log intensity, higher = more binding, comparable within an allelic series).
GACGCGGC was tested, and the binding signal (ALX4 [1]) was 8.04 upbm affinity estimate (log intensity, higher = more binding, comparable within an allelic series) and the binding signal (ALX4 [2]) was 8.07 upbm affinity estimate (log intensity, higher = more binding, comparable within an allelic series).
In the case of GCAGACCC, the binding signal (ALX4 [1]) is reported as 7.9 upbm affinity estimate (log intensity, higher = more binding, comparable within an allelic series) and the binding signal (ALX4 [2]) is reported as 8.2 upbm affinity estimate (log intensity, higher = more binding, comparable within an allelic series).
With CTCTCGCC the binding signal (ALX4 [1]) was 7.89 upbm affinity estimate (log intensity, higher = more binding, comparable within an allelic series) and the binding signal (ALX4 [2]) was 8.06 upbm affinity estimate (log intensity, higher = more binding, comparable within an allelic series).
In the case of GCATTTGA, the binding signal (ALX4 [1]) is reported as 9.56 upbm affinity estimate (log intensity, higher = more binding, comparable within an allelic series) and the binding signal (ALX4 [2]) is reported as 9.16 upbm affinity estimate (log intensity, higher = more binding, comparable within an allelic series).
For CCTGCGAG, the binding signal (ALX4 [1]) was 7.97 upbm affinity estimate (log intensity, higher = more binding, comparable within an allelic series), the binding signal (ALX4 [2]) was 7.97 upbm affinity estimate (log intensity, higher = more binding, comparable within an allelic series) and the binding signal (MSX2 [3]) was 9.6 upbm affinity estimate (log intensity, higher = more binding, comparable within an allelic series). For the same sequence, the binding signal (MSX2 [4]) was 9.6 upbm affinity estimate (log intensity, higher = more binding, comparable within an allelic series) and the binding signal (MSX2 [5]) was 9.61 upbm affinity estimate (log intensity, higher = more binding, comparable within an allelic series).
For ATAGAGAT, the binding signal (PAX4 [6]) was 10.5 upbm affinity estimate (log intensity, higher = more binding, comparable within an allelic series) and the binding signal (PAX4 [7]) was 10.6 upbm affinity estimate (log intensity, higher = more binding, comparable within an allelic series).
In the case of CAGCCCGC, the binding signal (PAX4 [6]) is reported as 9.17 upbm affinity estimate (log intensity, higher = more binding, comparable within an allelic series), the binding signal (PAX4 [7]) is reported as 9.23 upbm affinity estimate (log intensity, higher = more binding, comparable within an allelic series) and the binding signal (HOXB6 [8]) is reported as 9 upbm affinity estimate (log intensity, higher = more binding, comparable within an allelic series). For the same sequence, the binding signal (MSX2 [3]) was 9.36 upbm affinity estimate (log intensity, higher = more binding, comparable within an allelic series), the binding signal (PAX4 [9]) was 9.12 upbm affinity estimate (log intensity, higher = more binding, comparable within an allelic series) and the binding signal (PAX4 [10]) was 9.04 upbm affinity estimate (log intensity, higher = more binding, comparable within an allelic series). The binding signal (MSX2 [4]) was 9.33 upbm affinity estimate (log intensity, higher = more binding, comparable within an allelic series), the binding signal (PAX4 [11]) was 8.99 upbm affinity estimate (log intensity, higher = more binding, comparable within an allelic series) and the binding signal (MSX2 [5]) was 9.37 upbm affinity estimate (log intensity, higher = more binding, comparable within an allelic series). For the same sequence, the binding signal (PAX4 [12]) was 9.09 upbm affinity estimate (log intensity, higher = more binding, comparable within an allelic series) and the binding signal (HOXB6 [13]) was 8.96 upbm affinity estimate (log intensity, higher = more binding, comparable within an allelic series).
In the case of CAGCCGGC, the binding signal (PAX4 [6]) is reported as 9.11 upbm affinity estimate (log intensity, higher = more binding, comparable within an allelic series), the binding signal (PRRX1 [14]) is reported as 9.15 upbm affinity estimate (log intensity, higher = more binding, comparable within an allelic series) and the binding signal (PAX4 [7]) is reported as 9.27 upbm affinity estimate (log intensity, higher = more binding, comparable within an allelic series). For the same sequence, the binding signal (MSX2 [3]) was 9.43 upbm affinity estimate (log intensity, higher = more binding, comparable within an allelic series), the binding signal (PAX4 [9]) was 9.19 upbm affinity estimate (log intensity, higher = more binding, comparable within an allelic series) and the binding signal (PAX4 [10]) was 9.05 upbm affinity estimate (log intensity, higher = more binding, comparable within an allelic series). The binding signal (MSX2 [4]) was 9.21 upbm affinity estimate (log intensity, higher = more binding, comparable within an allelic series), the binding signal (PAX4 [11]) was 9.05 upbm affinity estimate (log intensity, higher = more binding, comparable within an allelic series) and the binding signal (MSX2 [5]) was 9.41 upbm affinity estimate (log intensity, higher = more binding, comparable within an allelic series). For the same sequence, the binding signal (PAX4 [12]) was 9.13 upbm affinity estimate (log intensity, higher = more binding, comparable within an allelic series) and the binding signal (PRRX1 [15]) was 8.9 upbm affinity estimate (log intensity, higher = more binding, comparable within an allelic series).
For ACCCTCGG, the binding signal (ALX4 [1]) was 8.1 upbm affinity estimate (log intensity, higher = more binding, comparable within an allelic series), the binding signal (ALX4 [2]) was 8.11 upbm affinity estimate (log intensity, higher = more binding, comparable within an allelic series) and the binding signal (ALX1 [16]) was 6.49 upbm affinity estimate (log intensity, higher = more binding, comparable within an allelic series). The binding signal (ALX1 [17]) was 6.58 upbm affinity estimate (log intensity, higher = more binding, comparable within an allelic series) and the binding signal (ALX1 [18]) was 6.48 upbm affinity estimate (log intensity, higher = more binding, comparable within an allelic series).
With AATTATGT the binding signal (PAX4 [6]) was 11.6 upbm affinity estimate (log intensity, higher = more binding, comparable within an allelic series), the binding signal (PRRX1 [14]) was 11 upbm affinity estimate (log intensity, higher = more binding, comparable within an allelic series) and the binding signal (PAX4 [7]) was 12.1 upbm affinity estimate (log intensity, higher = more binding, comparable within an allelic series). The binding signal (ALX1 [16]) was 11.4 upbm affinity estimate (log intensity, higher = more binding, comparable within an allelic series), the binding signal (PAX4 [9]) was 11.8 upbm affinity estimate (log intensity, higher = more binding, comparable within an allelic series) and the binding signal (ALX1 [17]) was 11.1 upbm affinity estimate (log intensity, higher = more binding, comparable within an allelic series). The binding signal (PAX4 [10]) was 10.7 upbm affinity estimate (log intensity, higher = more binding, comparable within an allelic series), the binding signal (PAX4 [11]) was 11 upbm affinity estimate (log intensity, higher = more binding, comparable within an allelic series) and the binding signal (PROP1 [19]) was 11 upbm affinity estimate (log intensity, higher = more binding, comparable within an allelic series). For the same sequence, the binding signal (PROP1 [20]) was 10.7 upbm affinity estimate (log intensity, higher = more binding, comparable within an allelic series), the binding signal (PROP1 [21]) was 7.74 upbm affinity estimate (log intensity, higher = more binding, comparable within an allelic series) and the binding signal (HESX1) was 7.75 upbm affinity estimate (log intensity, higher = more binding, comparable within an allelic series). For the same sequence, the binding signal (PAX4 [12]) was 11 upbm affinity estimate (log intensity, higher = more binding, comparable within an allelic series) and the binding signal (PRRX1 [15]) was 13.3 upbm affinity estimate (log intensity, higher = more binding, comparable within an allelic series).
GAGAGCGC was tested, and the binding signal (ALX4 [1]) was 7.97 upbm affinity estimate (log intensity, higher = more binding, comparable within an allelic series), the binding signal (ALX4 [2]) was 8.13 upbm affinity estimate (log intensity, higher = more binding, comparable within an allelic series) and the binding signal (ALX3 [22]) was 7.72 upbm affinity estimate (log intensity, higher = more binding, comparable within an allelic series). The binding signal (ALX3 [23]) was 7.6 upbm affinity estimate (log intensity, higher = more binding, comparable within an allelic series), the binding signal (ALX3 [24]) was 7.75 upbm affinity estimate (log intensity, higher = more binding, comparable within an allelic series) and the binding signal (ALX3 [25]) was 7.76 upbm affinity estimate (log intensity, higher = more binding, comparable within an allelic series). The binding signal (ALX3 [26]) was 7.72 upbm affinity estimate (log intensity, higher = more binding, comparable within an allelic series).
In the case of AATTTTCA, the binding signal (ALX4 [1]) is reported as 11.5 upbm affinity estimate (log intensity, higher = more binding, comparable within an allelic series), the binding signal (ALX4 [2]) is reported as 10.4 upbm affinity estimate (log intensity, higher = more binding, comparable within an allelic series) and the binding signal (ALX1 [16]) is reported as 9.64 upbm affinity estimate (log intensity, higher = more binding, comparable within an allelic series). The binding signal (ALX1 [17]) was 9.33 upbm affinity estimate (log intensity, higher = more binding, comparable within an allelic series) and the binding signal (ALX1 [18]) was 10 upbm affinity estimate (log intensity, higher = more binding, comparable within an allelic series).
